Consider 8 molecules from PubChem BioAssay.

Each structure is given as a SMILES string. Activity calls are given as the source filed them.

In one experiment the target is Albumin (Bos taurus) (UniProt P02769). The experiment is described as follows: bovine serum albumin binders on microarray, profiling panel, artefact control for SMM control protein annotation, biochemical, small-molecule microarray, Alexa647 label, 635/667 nm fluorescence (AID 1118).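 Also: score merges 667 nm emission intensity and signal-to-noise per printed compound spot.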 The following applies: BSA-A647 binding, fluorescence 635 nm, higher = more signal.
Albumin (Bos taurus), sequence (P02769 whole entry, looked up): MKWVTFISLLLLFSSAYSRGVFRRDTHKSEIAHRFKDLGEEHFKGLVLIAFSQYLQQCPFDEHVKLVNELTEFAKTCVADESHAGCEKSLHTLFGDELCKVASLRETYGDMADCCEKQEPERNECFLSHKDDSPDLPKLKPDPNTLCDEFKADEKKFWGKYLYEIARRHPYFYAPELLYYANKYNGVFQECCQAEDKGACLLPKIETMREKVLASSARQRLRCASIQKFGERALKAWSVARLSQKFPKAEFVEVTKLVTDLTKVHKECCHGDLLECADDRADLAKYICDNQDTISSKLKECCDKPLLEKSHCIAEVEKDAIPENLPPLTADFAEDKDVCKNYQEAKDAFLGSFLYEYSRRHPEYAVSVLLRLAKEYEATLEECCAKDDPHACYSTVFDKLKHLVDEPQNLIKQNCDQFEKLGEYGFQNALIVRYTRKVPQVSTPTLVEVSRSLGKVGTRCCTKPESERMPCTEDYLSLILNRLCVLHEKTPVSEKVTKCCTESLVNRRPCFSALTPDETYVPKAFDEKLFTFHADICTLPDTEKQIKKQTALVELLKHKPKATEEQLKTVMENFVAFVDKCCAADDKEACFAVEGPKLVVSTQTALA
Experiment [1] can be described thus: small-molecule microarray binders of probe aXIP, primary screen, biochemical, NeuroSMM set, 635/667 nm fluorescence (AID 1119).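 Also: probe is the protein aXip251-270 applied at 1 µg/mL to compound-printed slides; binding of probe to printed compounds measured as 667 nm fluorescence plus signal to noise.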 The following applies: higher = more signal, called active from +8 up or from −8 down.
The nature of experiment [2]: small-molecule binders of probe aNOTCH3, primary screen, biochemical, small-molecule microarray, 635/667 nm fluorescence (AID 1120).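 Also: probe is a biotin-tagged antibody raised against NOTCH3 rather than NOTCH3 protein; score merges spot fluorescence near 667 nm with spot signal to noise.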 The following applies: higher = more signal.
A short description of experiment [3]: small-molecule binders of probe aNOTCH2, primary screen, biochemical, small-molecule microarray, 635/667 nm fluorescence (AID 1121).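 Also: score merges feature fluorescence read at 667 nm with its signal to noise.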 The following applies: higher = more signal.
In experiment [4] the target is Carbonic anhydrase 2 (Homo sapiens) (UniProt P00918). The experiment is described as follows: CAII small-molecule binders, profiling panel, biochemical, small-molecule microarray, Alexa647-labelled CAII (AID 1122). To be noted: CAII-A647 binding fluorescence, higher = more signal.
Experiment [5] can be described thus: COS7 lysate on small-molecule microarray, probe aHis, 635 nm (AID 1123).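 Also: z-score combines 667nm fluorescence intensity with signal-to-noise per printed compound spot.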 To be noted: COS7 cell lysate, fluorescence, higher = more signal.
Experiment [6] in a line: compound binding in COS7 lysate, probe aLAP1, primary screen, cell lysate, small-molecule microarray (AID 1124).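 Also: lysate comes from COS7 cells expressing LAP1 and is applied at 0.3 µg/mL; score merges spot fluorescence near 667 nm with signal-to-noise over triplicate slides.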 To be noted: probe aLAP1, fluorescence, higher = more signal.
The next experiment concerns Sam68 (KHDRBS1). In words: Sam68 small-molecule binders, primary screen, biochemical, small-molecule microarray, 635 nm fluorescence (AID 1125).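 Also: score merges 667 nm channel intensity with signal to noise over triplicate slides.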 The following applies: small-molecule microarray binding, higher = more signal.
Experiment [7] deals with Chordin-like protein 2 (CHRDL2). The experiment is described as follows: CHRDL2 small-molecule binders, primary screen, biochemical, small-molecule microarray, 635 nm fluorescence (AID 1126).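 Also: printed compound slides probed with Chrdl2 protein at 4 µg/mL for 1 h at 4 C; score merges 667 nm emission intensity with signal to noise over three replicate slides.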 The following applies: small-molecule microarray binding, fluorescence 635 nm; higher = more signal.
For experiment [8], the target named is Concanavalin-A (Canavalia ensiformis) (UniProt P02866). In words: ConA small-molecule binders, primary screen, artefact control for SMM control protein annotation, biochemical, small-molecule microarray, Alexa647 label, 635 nm (AID 1127).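 Also: z combines 667 nm emission intensity with signal-to-noise across three replicate slides.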 To be noted: ConA-A647 binding fluorescence, higher = more signal.
Concanavalin-A (Canavalia ensiformis), sequence (P02866 whole entry, looked up): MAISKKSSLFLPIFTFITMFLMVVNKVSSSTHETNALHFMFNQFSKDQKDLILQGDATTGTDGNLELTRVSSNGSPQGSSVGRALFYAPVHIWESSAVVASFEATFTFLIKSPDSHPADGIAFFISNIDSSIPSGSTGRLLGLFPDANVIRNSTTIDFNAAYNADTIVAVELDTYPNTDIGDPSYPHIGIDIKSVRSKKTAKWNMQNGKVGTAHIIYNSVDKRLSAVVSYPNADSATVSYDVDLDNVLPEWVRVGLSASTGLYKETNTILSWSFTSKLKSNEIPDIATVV
Experiment [9] in a line: anti-His antibody binders, primary screen, artefact control for SMM control protein annotation, biochemical, small-molecule microarray, 635 nm fluorescence (AID 1128).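 Also: score merges feature fluorescence with signal-to-noise for each printed compound spot.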 The following applies: anti-His Alexa647 antibody binding, higher = more signal.
Experiment [10] relates to Human papillomavirus type 1a E7 protein (residues 1-88). In words: HPV1a E7 small-molecule binders, primary screen, biochemical, small-molecule microarray, residues 1-88, 635 nm (AID 1129). To be noted: small-molecule microarray binding, fluorescence 635 nm; higher = more signal.
Experiment [11] concerns the target Focal adhesion kinase 1 (Homo sapiens) (UniProt Q05397). In words: small-molecule microarray binders of FAK, primary screen, biochemical, 635/667 nm fluorescence, BSA, DTT (AID 1130).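 Also: composite of spot emission at 667 nm and signal to noise over triplicate slides.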 The following applies: PTK2 binding, 635 nm fluorescence, higher = more signal.
The subject of experiment [12] is Fibrinogen (Alexa647-labelled). In words: fibrinogen binders on compound microarrays, profiling panel, artefact control for SMM control-protein annotation, biochemical, small-molecule microarray, 635/667 nm fluorescence (AID 1131).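 Also: z-score merges 667 nm fluorescence with per-spot signal-to-noise over triplicate slides.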 To be noted: fibrinogen-A647 binding fluorescence, higher = more signal.
The target of experiment [13] is Follistatin (Homo sapiens) (UniProt P19883). The experiment is described as follows: follistatin binders on small-molecule microarrays, primary screen, biochemical, small-molecule microarray, 635/667 nm fluorescence (AID 1132). To be noted: FST binding, 635 nm fluorescence, higher = more signal.
Follistatin (Homo sapiens), sequence (P19883 whole entry, looked up): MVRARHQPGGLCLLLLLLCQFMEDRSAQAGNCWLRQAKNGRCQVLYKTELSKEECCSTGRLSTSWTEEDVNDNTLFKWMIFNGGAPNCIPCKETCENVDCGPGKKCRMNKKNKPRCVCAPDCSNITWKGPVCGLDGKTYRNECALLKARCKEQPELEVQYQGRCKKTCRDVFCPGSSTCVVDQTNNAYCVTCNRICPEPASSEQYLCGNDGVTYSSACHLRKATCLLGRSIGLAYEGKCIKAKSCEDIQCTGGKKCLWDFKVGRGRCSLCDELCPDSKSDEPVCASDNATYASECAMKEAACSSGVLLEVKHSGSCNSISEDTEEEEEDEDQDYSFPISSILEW
Experiment [14] concerns the target Fibroblast growth factor 2 (Homo sapiens) (UniProt P09038). In words: FGF2 binders on small-molecule microarrays, primary screen, biochemical, small-molecule microarray, 635/667 nm fluorescence (AID 1133). To be noted: small-molecule microarray binding, FGF2, fluorescence 635/667; higher = more signal.
The nature of experiment [15]: mitochondrial membrane potential change in A549 cells, profiling panel, cell-based, JC-1 fluorescence, basal, 24 h, 100 nL (AID 1138).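 Also: A549 lung adenocarcinoma cells under basal conditions with no added stimulus; test concentration not given here.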 To be noted: higher = more signal.
Another experiment relates to Lefty1. The experiment is described as follows: Lefty1 binders on small-molecule microarrays, primary screen, biochemical, small-molecule microarray, 635/667 nm fluorescence (AID 1139). The following applies: small-molecule microarray binding, fluorescence 635/667; higher = more signal.
The test system of experiment [16] is wheat germ agglutinin (Triticum aestivum), Alexa647-labelled. The experiment is described as follows: wheat germ agglutinin binders on compound microarrays, profiling panel, artefact control for SMM control-protein annotation, biochemical, small-molecule microarray, 635/667 nm fluorescence (AID 1140).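 Also: score merges 667 nm feature emission with signal to noise over triplicate slides.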 To be noted: WGA-A647 binding, 635 nm fluorescence, higher = more signal.

The target in experiment [17] is Luciferin 4-monooxygenase (Photinus pyralis) (UniProt P08659). In words: firefly luciferase enzyme inhibitors, primary screen, biochemical, luminescence, purified enzyme, 2006 set (AID 1141).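 Also: cell-free assay with purified firefly luciferase at 100 ng per well in PBS; test concentration not given here.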 The following applies: SteadyGlo luminescence, 30 min, higher = more signal, called active from +8 up or from −8 down.
Luciferin 4-monooxygenase (Photinus pyralis), sequence (P08659 whole entry, looked up): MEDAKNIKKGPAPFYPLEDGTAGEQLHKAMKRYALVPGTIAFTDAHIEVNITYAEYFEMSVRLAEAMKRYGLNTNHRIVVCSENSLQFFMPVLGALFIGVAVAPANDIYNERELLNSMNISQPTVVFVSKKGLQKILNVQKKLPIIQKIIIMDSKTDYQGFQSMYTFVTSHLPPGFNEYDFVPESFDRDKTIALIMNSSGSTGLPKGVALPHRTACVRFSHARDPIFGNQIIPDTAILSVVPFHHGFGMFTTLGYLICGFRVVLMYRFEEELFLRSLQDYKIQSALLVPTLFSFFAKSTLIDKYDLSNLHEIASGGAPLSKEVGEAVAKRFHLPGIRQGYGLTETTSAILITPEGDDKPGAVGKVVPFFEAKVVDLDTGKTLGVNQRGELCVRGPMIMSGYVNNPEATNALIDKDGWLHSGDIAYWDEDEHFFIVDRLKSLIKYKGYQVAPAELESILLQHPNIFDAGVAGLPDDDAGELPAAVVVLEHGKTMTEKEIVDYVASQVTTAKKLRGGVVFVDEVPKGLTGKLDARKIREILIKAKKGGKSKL

Fibroblast growth factor 2 (Homo sapiens), sequence (P09038 whole entry, looked up): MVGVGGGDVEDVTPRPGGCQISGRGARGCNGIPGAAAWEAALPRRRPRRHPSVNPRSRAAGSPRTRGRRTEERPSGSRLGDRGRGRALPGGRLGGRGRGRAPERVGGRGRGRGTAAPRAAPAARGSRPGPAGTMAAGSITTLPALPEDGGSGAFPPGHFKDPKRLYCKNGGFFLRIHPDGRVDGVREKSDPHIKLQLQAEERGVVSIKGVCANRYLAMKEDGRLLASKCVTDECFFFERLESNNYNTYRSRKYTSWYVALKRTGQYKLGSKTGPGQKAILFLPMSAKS
Focal adhesion kinase 1 (Homo sapiens), sequence (Q05397 whole entry, looked up): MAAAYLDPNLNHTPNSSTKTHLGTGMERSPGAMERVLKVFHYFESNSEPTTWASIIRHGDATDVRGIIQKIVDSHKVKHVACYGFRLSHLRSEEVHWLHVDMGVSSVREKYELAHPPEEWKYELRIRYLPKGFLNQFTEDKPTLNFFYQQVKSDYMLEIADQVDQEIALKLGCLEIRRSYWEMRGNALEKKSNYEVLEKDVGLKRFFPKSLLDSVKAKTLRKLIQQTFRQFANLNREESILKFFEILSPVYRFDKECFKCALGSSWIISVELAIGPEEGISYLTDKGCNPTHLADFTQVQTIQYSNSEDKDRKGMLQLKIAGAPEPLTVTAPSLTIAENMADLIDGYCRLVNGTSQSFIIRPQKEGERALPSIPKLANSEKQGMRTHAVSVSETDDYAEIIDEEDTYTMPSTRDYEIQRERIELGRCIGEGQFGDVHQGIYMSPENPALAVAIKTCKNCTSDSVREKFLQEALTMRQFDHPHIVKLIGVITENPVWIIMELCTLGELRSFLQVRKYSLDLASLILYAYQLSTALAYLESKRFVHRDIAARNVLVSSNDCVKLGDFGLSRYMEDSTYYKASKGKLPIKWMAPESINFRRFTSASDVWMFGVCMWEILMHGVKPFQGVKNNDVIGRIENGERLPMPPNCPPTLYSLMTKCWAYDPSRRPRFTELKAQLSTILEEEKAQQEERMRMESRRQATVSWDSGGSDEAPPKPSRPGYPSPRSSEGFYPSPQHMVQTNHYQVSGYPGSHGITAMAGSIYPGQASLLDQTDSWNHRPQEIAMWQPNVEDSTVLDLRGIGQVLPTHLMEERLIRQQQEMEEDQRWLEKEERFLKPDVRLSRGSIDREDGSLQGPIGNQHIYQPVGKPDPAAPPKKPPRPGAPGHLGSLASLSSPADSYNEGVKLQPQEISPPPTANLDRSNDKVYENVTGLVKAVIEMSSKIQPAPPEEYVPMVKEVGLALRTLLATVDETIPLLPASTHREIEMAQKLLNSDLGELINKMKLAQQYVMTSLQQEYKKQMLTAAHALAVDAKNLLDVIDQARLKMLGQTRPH

On to `COC(=O)c1c(CC[C@@H](CO)NC(=O)N[C@H](Cc2ccccc2)Cn2cc(-c3ccccn3)nn2)oc(C(C)=O)c1C(=O)OC`, for which the composite z-score was 0.687 in the experiment with Albumin (Bos taurus); -0.154 in experiment [2]; -0.118 in experiment [3]; 0.71 in experiment [4]; 0.798 in experiment [5]; 1.26 in experiment [6]. Moreover, the composite z-score with Sam68 (KHDRBS1) was 0.954; in [7], -0.418; in [8] it was 1.09; in experiment [9], 1.52; in experiment [10] it was -0.178; in experiment [11], 0.0026. Also, the composite z-score in experiment [12] came out at 0.801; in experiment [13] it was 0.0798; in experiment [14], 0.451; in the experiment on Lefty1, 0.004; in experiment [16] it was 0.205. The composite Z-score in experiment [1] is 0.794 (inactive). Also, the z-score in experiment [15] is -0.117; in experiment [17], 0.67 (inactive).
As to `COCCCNC(=O)[C@@H]1c2ccccc2C(=O)N(Cc2ccccc2OC)[C@H]1c1ccc(CO)cc1`, the composite z-score in the experiment with Albumin (Bos taurus) was 0.459; in experiment [2] it was -0.0932; in experiment [3], -0.155; in experiment [4], 0.711; in experiment [5] it was 1.36; in [6], -0.355. Further, the composite z-score is -0.268 with Sam68 (KHDRBS1); 0.447 in experiment [7]; 0.948 in experiment [8]; 2.1 in [9]; 0.133 in experiment [10]; 0.503 in experiment [11]. The composite z-score in [12] was -0.444; in [13] it was 0.832; in experiment [14], 1.42; in the experiment with Lefty1 it was 1.07; in experiment [16], 0.701. In addition, in experiment [1], the composite Z-score was 0.414 (inactive). The figures for the z-score in experiment [15] and in [17] were -0.374 and 1.43 (inactive), respectively.
As to `CC(C)(C)OC(=O)CC[C@]1(C(=O)NCCN2CCOCC2)COC(c2ccc(OCCCO)cc2)=N1`, the composite z-score in the experiment with Albumin (Bos taurus) is 0.735; in experiment [2] it was 0.199; in experiment [3], -0.0995; in experiment [4], 0.719; in experiment [5], 2.48; in experiment [6], 0.737. In addition, the composite z-score was 1.28 in the experiment on Sam68 (KHDRBS1); -0.634 in [7]; 0.919 in [8]; 1.34 in experiment [9]; 1.19 in experiment [10]; 0.436 in [11]. Besides, the composite z-score in experiment [12] amounted to 0.46; in experiment [13], 1.32; in [14], 1.78; with Lefty1 it was 0.78; in [16] it was 0.253. Also, the composite Z-score in experiment [1] was 0.347 (inactive). Further, the z-score in experiment [15] was -0.13; in experiment [17], 0.965 (inactive).
Turning to `COCCCNC(=O)[C@@]1(CCS(=O)(=O)c2ccccc2)N=C(c2ccc(OCCCO)cc2)O[C@H]1c1ccccc1N=[N+]=[N-]`, the composite z-score with Albumin (Bos taurus) was 0.955; in [2] it was 0.307; in experiment [3] it was -0.0316; in experiment [4], 0.695; in [5] it was 3.05; in [6] it was 0.743. The composite z-score in the experiment on Sam68 (KHDRBS1) was 1.3; in experiment [7], -0.154; in experiment [8] it was 1.07; in experiment [9], 0.328; in experiment [10] it was 1.25; in experiment [11], -0.0191. Also, the composite z-score came to 1.02 in experiment [12]; 1.3 in [13]; 0.786 in experiment [14]; 1.27 in the experiment with Lefty1; 1.01 in experiment [16]. In addition, the composite Z-score in experiment [1] is 0.164 (inactive). Moreover, the z-score is -0.341 in experiment [15] and -8.3 (active) in [17].
Consider `CC=CC(O)C1C=CC2C(=O)N(C)C(=O)C2N1N(c1ccccc1)c1ccccc1` (stereo not given), for which the composite z-score in the experiment with Albumin (Bos taurus) is 0.803; in experiment [2] it was 0.0864; in [3] it was 0.0843; in experiment [4], 0.837; in experiment [5], -0.213; in [6] it was 0.198. In addition, the composite z-score in the experiment on Sam68 (KHDRBS1) was -0.113; in experiment [7] it was 0.686; in experiment [8] it was 0.555; in experiment [9], 0.573; in experiment [10], -0.226; in experiment [11], 0.0652. Further, the composite z-score was 0.241 in [12]; 0.803 in experiment [13]; -0.024 in [14]; 0.212 in the experiment with Lefty1; 0.318 in experiment [16]. Further, the composite Z-score in experiment [1] was -0.222 (inactive). Moreover, the z-score in experiment [15] was 1.32; in [17] it was 1.36 (inactive).
As for `C=C(CCCC)C(=O)CC[C@@H](OC(C)=O)c1ccc(CO)o1`, the composite z-score in the experiment with Albumin (Bos taurus) is -0.855; in experiment [2], -0.0581; in experiment [3], -0.108; in experiment [4], 0.645; in experiment [5] it was 0.423; in experiment [6], -0.0353. Besides, the composite z-score was 0.628 with Sam68 (KHDRBS1); 0.869 in experiment [7]; 0.0313 in [8]; 0.184 in experiment [9]; -0.261 in experiment [10]; -0.437 in [11]. Besides, the composite z-score in [12] turned out to be 0.513; in experiment [13] it was 1.36; in experiment [14] it was 1.8; with Lefty1, 1.64; in experiment [16], 0.201. In addition, the composite Z-score in [1] was -0.666 (inactive). Moreover, the z-score in experiment [15] is -0.683; in [17], -1.3 (inactive).
Take `CCOC(=O)C1=CC[C@H]2C(=O)N(c3ccccc3)C(=O)[C@@H]12`: the composite z-score in the experiment with Albumin (Bos taurus) is 0.916; in experiment [2], 0.0893; in [3], -0.046; in experiment [4], 0.848; in experiment [5], 2.7; in [6] it was 0.786. Also, the composite z-score amounted to 1.31 in the experiment with Sam68 (KHDRBS1); 0.613 in experiment [7]; 1.05 in [8]; 2.18 in [9]; 1.32 in experiment [10]; 0.291 in [11]. Moreover, the composite z-score was 1.04 in experiment [12]; 1.24 in experiment [13]; 0.385 in experiment [14]; 0.655 in the experiment with Lefty1; 0.56 in [16]. The composite Z-score in experiment [1] is 1.58 (inactive). Moreover, the z-score is -1.44 in [15] and 0.332 (inactive) in experiment [17].
In the case of `COc1ccc([C@H]2C[C@H]3C(I)=C[C@@H]2C(=O)[C@]32CO2)cc1`, the composite z-score with Albumin (Bos taurus) is -0.63; in [2] it was 0.0242; in experiment [3], -0.156; in experiment [4] it was -0.267; in experiment [5], -0.442; in experiment [6], -0.154. Moreover, the composite z-score in the experiment with Sam68 (KHDRBS1) was -0.889; in experiment [7], 0.189; in experiment [8], -0.0546; in experiment [9], -0.608; in [10] it was -0.658; in [11], -0.449. Further, the composite z-score was -0.193 in [12]; 0.762 in [13]; 1.14 in [14]; 0.983 with Lefty1; 0.24 in experiment [16]. In experiment [1], the composite Z-score was -0.617 (inactive). The z-score in experiment [15] was 1.1; in experiment [17] it was -0.303 (inactive).
